Most compounds without a hit are left out; they make up all but 11% or so of the library.
PNC inhibitor = High Content Assay for Compounds that inhibit the Assembly of the Perinucleolar Compartment; PC3M PTB-GFP, PNC prevalence imaging, 16 h; active compounds read low; activity change (PNC), negative = inhibition, % at 10 µM; actives 3.1% (n = 140,000); AID 2417, 2010;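 active means readout at or below -70, meaning at least 70% loss of cells showing the perinucleolar compartment, a nuclear body marking cancer cells; inconclusive means readout between -30 and a set limit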;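 further: plate controls were DMSO wells for no effect and camptothecin positive control wells for full effect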
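Compounds are pinned in duplicate onto adhered PC3M cells stably expressing GFP-tagged PTB and incubated 16 h at 37 C. Cells are then fixed, nuclei stained with Hoechst, and PNC-positive cells counted.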
ALDH1A1 block = qHTS Assay for Inhibitors of Aldehyde Dehydrogenase 1 (ALDH1A1) | Purified ALDH1A1, NADH fluorescence, propionaldehyde substrate | actives 7.3% (n = 220,000) | Aldehyde dehydrogenase 1A1 (Homo sapiens), P00352 | AID 1030, 2008 | Potency, µM (titrated, usually from 75.3 µM), without a hit: at the highest dose activity, negative = inhibition, most hits filed as inhibitors;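 further: potency means the concentration at half of the fitted maximal effect; plate controls were no enzyme wells and a reference inhibitor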
NPSR antag = qHTS Assay for Antagonists of the Neuropeptide S Receptor: cAMP Signal Transduction; Q6W5P4; CHO-NPSR cells, cAMP TR-FRET, antagonist mode; Potency, µM (series often up to 38.3 µM), inactives show top-dose activity change, negative = inhibition, hits mostly inhibitors; actives 1% (n = 220,000); AID 1461, 2008; active means well fitted curve in the direction sought with a large enough effect; inconclusive means small, poorly fitted or top-dose-only effect, or another doubt; inactive means no such curve, though single readings can be large; an effect the other way counts as inactive or inconclusive; further: potency means the concentration at half of the fitted maximal effect; nearly all actives have a fitted effect of over 50% in size
Target sequence (Q6W5P4 whole entry, looked up): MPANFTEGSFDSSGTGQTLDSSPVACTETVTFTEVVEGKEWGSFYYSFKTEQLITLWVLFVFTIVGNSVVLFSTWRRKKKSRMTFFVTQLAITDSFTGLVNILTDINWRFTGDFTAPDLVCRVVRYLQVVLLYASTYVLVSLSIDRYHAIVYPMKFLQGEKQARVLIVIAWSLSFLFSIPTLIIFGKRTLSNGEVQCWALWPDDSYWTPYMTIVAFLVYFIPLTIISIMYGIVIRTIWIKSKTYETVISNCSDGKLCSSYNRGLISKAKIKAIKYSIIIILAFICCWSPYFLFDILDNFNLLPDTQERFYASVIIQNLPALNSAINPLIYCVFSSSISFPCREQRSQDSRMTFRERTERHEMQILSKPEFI
IMPase inh = qHTS Assay for Identifying the Cell-Membrane Permeable IMPase Inhibitors | AID 901, 2007 | CHO-M1 cells, IP1 accumulation, HTRF TR-FRET ratio | 120,000 tested, under 10 active | inhibition (IP1 accumulation), % at 46.1 µM | Inositol monophosphatase 1 (Rattus norvegicus), P97697; active means well fitted curve in the direction sought with a large enough effect in the signal ratio, not every such curve was filed as active; inconclusive means small, poorly fitted or top-dose-only effect, or a change in a side signal; inactive means no such curve, though single readings can be large or run the other way; the % refers to the signal ratio;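 further: cells stimulated with carbachol in lithium chloride buffer; plate controls were DMSO basal wells for no effect and reference inhibitor wells for full effect; higher means more IMPase inhibition seen as more IP1 and lower FRET ratio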
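CHO-M1, 2000 cells/well, cultured 16–30 h; cpd up to 46 uM; carbachol (50 uM solution, stimulation buffer w/ 50 mM LiCl, pH 7.4), 30 min 37C; IP-One TR-FRET, 10 min RT; Ex 320/Em 665, 620; Hill-fit AC50.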
IMPase Li inh = qHTS Assay for Identifying the Cell-Membrane Permeable IMPase Inhibitors: Potentiation with Lithium. CHO-M1 cells, IP1 TR-FRET (IP-One), carbachol + lithium. actives 0.35% (n = 210,000). AID 1457, 2008. Potency, µM (top dose mostly 59.4 µM), for inactives: at the top dose activity, negative = IMPase inhibition, hits mostly inhibitors; active means well fitted curve in the direction sought with a large enough effect; inconclusive means small, poorly fitted or top-dose-only effect, or another doubt; inactive means no such curve, though single readings can be large; an effect the other way counts as inactive or inconclusive;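 further: IP1 builds up when IMPase is blocked and the TR-FRET signal falls; potency means the concentration at half of the fitted maximal effect; plate controls were basal vehicle for no effect and high inhibitor control for full effect; nearly all actives have a fitted effect of over 50% in size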
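Test compounds were applied to CHO-M1 cells previously cultured for 16–30 h at 2000 per well. A small lithium amount accompanied them; after 30 min at 37C, IP1 was quantified by TR-FRET.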
HPGD inh = qHTS Assay for Inhibitors of HPGD (15-Hydroxyprostaglandin Dehydrogenase); 15-hydroxyprostaglandin dehydrogenase [NAD(+)] (Homo sapiens), P15428; purified HPGD, NADH fluorescence kinetic, PGE2 substrate; Potency, µM, inactives show at the top dose activity change, negative = inhibition, actives largely listed as inhibitors; actives 4.3% (n = 150,000); AID 894, 2007; further: potency means the concentration at half of the fitted maximal effect
Target sequence (P15428 whole entry, looked up): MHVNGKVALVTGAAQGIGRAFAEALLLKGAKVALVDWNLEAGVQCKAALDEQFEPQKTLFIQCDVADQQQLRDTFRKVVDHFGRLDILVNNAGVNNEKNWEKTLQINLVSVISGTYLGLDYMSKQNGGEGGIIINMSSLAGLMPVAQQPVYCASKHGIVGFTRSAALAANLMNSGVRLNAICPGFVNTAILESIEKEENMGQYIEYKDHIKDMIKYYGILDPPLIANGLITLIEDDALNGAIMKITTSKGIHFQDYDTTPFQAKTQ
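NADH formation kinetics: reaction with 30 uM PGE2 and 1 mM NAD+ (final), 20 nM enzyme, Tris-HCl pH 8 with Tween 20, after 15 min compound preincubation at room temperature. Fluorescence change, last versus first of five reads.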
An asterisk follows results filed as active; [ ] = dose if it differs, or a comment. Unless noted, the call rests on the fitted dose curve; in most records, active means well fitted inhibition curve with a large enough effect (not every such curve was filed as active); inconclusive means small, poorly fitted or top-dose-only effect, or another doubt; inactive means no such curve, though single readings can be large or run the other way. Unless noted, on the % scale 0 is the no-effect control and ±100 the full control effect.

Nc1ccc(C(=O)c2ccccc2C(=O)O)cc1Cl was read as PNC inhibitor -107*, ALDH1A1 block 17%, NPSR antag -7%[46.1 µM], IMPase inh -5, IMPase Li inh 0%[38.3 µM] and HPGD inh -3%.
Screening CC(=O)N1CCN(C(=S)c2ccc(-c3ccc(Cl)cc3)o2)CC1 returned PNC inhibitor inconclusive, ALDH1A1 block 0%, NPSR antag -15%[46.1 µM] and IMPase inh -8.
`Cc1nn(CCc2nn[nH]n2)c2nc(-c3ccc(C4CCCCC4)cc3)cc(C(F)(F)F)c12` gave ALDH1A1 block inconclusive, NPSR antag 13µM* and IMPase Li inh 22%.
For COc1ccc(Oc2c(Cl)cnn(-c3ccc(Cl)c(Cl)c3)c2=O)cc1 the results were PNC inhibitor 23, ALDH1A1 block -7%, NPSR antag 10µM*, IMPase inh 12, IMPase Li inh -11% and HPGD inh -12%.
O=C(Nc1ccccc1)C(=O)Nc1cccnc1 was read as ALDH1A1 block 7% and NPSR antag -16%.
For COc1ccc(C(C)=O)cc1CSc1nnc(-c2ccncc2)n1C the results were ALDH1A1 block 0%, NPSR antag 1% and IMPase Li inh -6%.
Screening COc1ccc(N/C=C2\C(=O)c3c(sc(C)c3C)N(C)S2(=O)=O)cc1 returned NPSR antag 1%.
Screening OCCNc1nc(-c2cccnc2)nc2ccccc12 returned PNC inhibitor inconclusive, ALDH1A1 block 25µM*, NPSR antag -2%[46.1 µM], IMPase inh 4, IMPase Li inh 16%[38.3 µM] and HPGD inh inconclusive.
For O=C(NCc1cccc(F)c1)c1noc2c1CCCC2 the results were PNC inhibitor inconclusive, ALDH1A1 block inconclusive, NPSR antag -15%[46.1 µM], IMPase inh -1, IMPase Li inh 27%[38.3 µM] and HPGD inh 20µM*.
Screening CCn1c(-c2cccc(Br)c2)n[nH]c1=S returned PNC inhibitor 6, ALDH1A1 block inconclusive, NPSR antag 1%[46.1 µM], IMPase inh -4, IMPase Li inh -14%[38.3 µM] and HPGD inh -20%.
Screening CN(C)S(=O)(=O)c1cccc(NS(=O)(=O)c2ccc(Cl)s2)c1 returned PNC inhibitor 30, ALDH1A1 block inconclusive, NPSR antag -11%, IMPase Li inh -6% and HPGD inh -3%.
Screening O=C(c1ccco1)N1CCN(CCCCOc2cccc3ccccc23)CC1 returned PNC inhibitor 28, ALDH1A1 block -6%, NPSR antag -48%, IMPase Li inh 13% and HPGD inh -10%.
For C=CCn1c(SCc2ccccc2C#N)nnc1-c1cc(Br)ccc1O the results were PNC inhibitor inconclusive, ALDH1A1 block -5%, NPSR antag -21%[46.1 µM], IMPase inh 1, IMPase Li inh 38%[38.3 µM] and HPGD inh 14µM*.
`CCOc1cc(-c2noc(N)c2C#N)cc(OCC)c1OCC` gave PNC inhibitor 36, ALDH1A1 block -2%, NPSR antag -12%[46.1 µM], IMPase inh 0, IMPase Li inh 8%[38.3 µM] and HPGD inh -24%.
For COc1ccc(NC(=O)C2C3C=CC(C3)C2C(=O)NCc2ccco2)cc1 (stereo not drawn) the results were PNC inhibitor 11, ALDH1A1 block -15%, NPSR antag -5%[46.1 µM], IMPase inh 15, IMPase Li inh 19%[38.3 µM] and HPGD inh 25µM*.
`COc1ccc(Cl)cc1NC(=O)C1CCCN(S(=O)(=O)c2cccc3nonc23)C1` (stereo not drawn) gave PNC inhibitor -100*, ALDH1A1 block -5%, NPSR antag -10%[46.1 µM], IMPase inh -6, IMPase Li inh 1% and HPGD inh -18%.
For O=c1c(CCc2ccccc2)nc2cncnc2n1Cc1ccccc1 the results were ALDH1A1 block 25µM* and IMPase Li inh inconclusive.
Screening CCOC(=O)c1c(-c2ccc(OC)c(OC)c2)csc1NC(=O)C1CCCO1 (stereo not drawn) returned ALDH1A1 block inconclusive, NPSR antag -31% and IMPase Li inh 6%.
For Cn1c(=O)c2c(O)c(Cc3ccccc3)c(=O)[nH]c2n(C)c1=O the results were PNC inhibitor inconclusive, ALDH1A1 block 14µM*, NPSR antag 1%, IMPase Li inh -5% and HPGD inh -13%.
COc1ccc(C(=O)Oc2cc(OC)cc(OC)c2C(C)=O)cc1 was read as PNC inhibitor 17, ALDH1A1 block -3%[13.5 µM], NPSR antag 3%, IMPase Li inh -2% and HPGD inh -12%.
CN(C)c1ccc(/C=C(/NC(=O)c2ccccc2)C(=O)N/N=C/c2ccc([N+](=O)[O-])c(O)c2)cc1 was read as PNC inhibitor 39, ALDH1A1 block 4µM*, NPSR antag 5%[46.1 µM], IMPase inh 17[1.84 µM], IMPase Li inh 47%[38.3 µM] and HPGD inh 16µM*.
`O=C(c1ccco1)N1CCN(C(=O)c2sccc2-c2ccccc2)CC1` gave PNC inhibitor -100*, ALDH1A1 block 13µM*, NPSR antag -6%[46.1 µM], IMPase inh -7, IMPase Li inh 6% and HPGD inh -15%.
`Cc1cc(C)c2nc(NC(=O)c3ccc(OCC4CCCO4)cc3)sc2c1` (stereo not drawn) gave PNC inhibitor -28, ALDH1A1 block inconclusive, NPSR antag 2%, IMPase Li inh -3% and HPGD inh -23%.
Screening CSc1ccccc1NC(=O)c1noc2c1CCC2 returned PNC inhibitor inconclusive, ALDH1A1 block 25µM*, NPSR antag -2%[46.1 µM], IMPase inh -4, IMPase Li inh -2% and HPGD inh inconclusive.
`CCOCC(=O)Nc1ccc(F)c(F)c1` gave PNC inhibitor -10, ALDH1A1 block -1%, NPSR antag -2%[46.1 µM], IMPase inh 22, IMPase Li inh -17%[38.3 µM] and HPGD inh 28µM*.

Compound activity (PubChem)
